From PubChem
Rows were chosen to be rich in hits. Some 0.9% of all compounds tested hit in one or more screens of this group.
RXFP1 ag – RXFP1 (human) receptor agonism | Q9HBX9 | HEK293T-RXFP1 cAMP TR-FRET, 30 min; response scale: percent of porcine relaxin response, buffer zero | Potency, µM (series often up to 57.5 µM), without a hit: at the highest dose activation, actives largely listed as activators | actives 0.3% (n = 370,000) | AID 2676; active means well fitted activation curve with a large enough effect; inconclusive means small, poorly fitted or top-dose-only effect; further: potency means the concentration at half of the fitted maximal effect; on the % scale 0 is the no-effect control and ±100 the full control effect; nearly all actives have a fitted effect of over 60% in size
Target sequence (Q9HBX9 whole entry, looked up): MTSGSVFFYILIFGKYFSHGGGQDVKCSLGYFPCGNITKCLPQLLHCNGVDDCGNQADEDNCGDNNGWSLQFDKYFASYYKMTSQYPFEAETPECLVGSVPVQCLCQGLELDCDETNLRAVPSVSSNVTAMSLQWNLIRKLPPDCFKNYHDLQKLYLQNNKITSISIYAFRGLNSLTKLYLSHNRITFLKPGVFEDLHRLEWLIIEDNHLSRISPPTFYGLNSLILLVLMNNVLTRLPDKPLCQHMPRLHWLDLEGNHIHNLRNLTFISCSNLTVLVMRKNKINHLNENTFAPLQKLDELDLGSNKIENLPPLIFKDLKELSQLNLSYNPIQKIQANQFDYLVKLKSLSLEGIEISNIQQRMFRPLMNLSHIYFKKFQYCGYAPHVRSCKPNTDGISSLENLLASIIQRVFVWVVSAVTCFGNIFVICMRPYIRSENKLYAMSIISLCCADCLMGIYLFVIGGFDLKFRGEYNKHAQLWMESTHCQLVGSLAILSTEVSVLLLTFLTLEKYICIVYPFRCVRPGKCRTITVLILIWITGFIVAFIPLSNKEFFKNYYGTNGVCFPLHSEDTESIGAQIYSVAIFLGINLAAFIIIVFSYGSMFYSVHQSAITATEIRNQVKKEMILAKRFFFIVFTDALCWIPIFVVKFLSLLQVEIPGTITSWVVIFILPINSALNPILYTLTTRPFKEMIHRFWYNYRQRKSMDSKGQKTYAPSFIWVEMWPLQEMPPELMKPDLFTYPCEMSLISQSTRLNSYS
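HEK293T cells stably expressing RXFP1 were pretreated with the PDE4 inhibitor Ro 20174, exposed to compounds for 30 min at 37C, lysed, and cAMP was read by TR-FRET. Data normalized to buffer (basal) and 29 nM porcine relaxin (100%).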
RXFP1 antag – RXFP1 (human) relaxin receptor antagonism; Q9HBX9; HEK293-RXFP1, relaxin-stimulated cAMP HTRF, 30 min; stronger effect = lower value; activity change, negative = inhibition, % at 57.5 µM; actives 0.59% (n = 350,000);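 active means activity change of -60% or lower, but not beyond a set lower limit; inconclusive means change between -60% and -40%, or beyond the set limit; inactive means change above -40%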; further: on the % scale 0 is the no-effect control and ±100 the full control effect
gsp antag – antagonists of gsp mutant (McCune-Albright syndrome) | gsp-mutant cells, cAMP HTRF, 30 min | Potency, µM (top dose mostly 76.9 µM), inactives show at the top dose activity change, negative = inhibition, actives largely listed as inhibitors | actives 0.4% (n = 340,000) | AID 624288; calls by dose curve; cell line not stated here;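 further: intracellular cAMP measured with PDE inhibitor Ro 20-1724 present during compound exposure; potency means the concentration at half of the fitted maximal effect; on the % scale 0 is the no-effect control and ±100 the full control effect; nearly all actives have a fitted effect of over 65% in size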
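Measurement of cellular cAMP by homogeneous time-resolved fluorescence following a 30 min compound exposure at 37C. The PDE inhibitor […] was present throughout; the assay buffer was DPBS with 0.05% BSA and 0.005% Tween 20.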
gsp agonist – agonists of gsp mutant (McCune-Albright syndrome) | actives 0.13% (n = 340,000) | Potency, µM (series often up to 76.9 µM), without a hit: at the highest dose activation (cAMP increase), hits mostly activators | gsp mutant cells, cAMP HTRF, 30 min | AID 624287; active means well fitted activation curve with a large enough effect; inconclusive means small, poorly fitted or top-dose-only effect, or another doubt; inactive means no such curve, though single readings can be large or run the other way; cell line not stated here;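 further: phosphodiesterase inhibitor Ro 20-1724 added with compounds to block cAMP breakdown; potency means the concentration at half of the fitted maximal effect; nearly all actives have a fitted effect of over 60% in size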
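Cells in DMEM/10% FBS with G418 were pretreated with compounds in DMSO plus […] (300 uM stock) for 30 min at 37C. cAMP was measured by HTRF (cAMP-d2 plus anti-cAMP antibody-K) after 30 min at room temperature.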
* hit, by the source's call; u = inconclusive; x = no result shown; ! = a repeat was not active; [ ] = another dose, or the depositor's remark.

SMILES | RXFP1 ag | RXFP1 antag | gsp antag | gsp agonist
CCCCC(=O)Nc1nnc(S(=O)(=O)N(C)Cc2ccc(Cl)cc2)s1 | 1.0% | -12.3 | x | x
COc1ccc(NC(=O)Nc2ccc3c(c2)N(C)C(=O)CS3)cc1Cl | -2.7% | u | 50.1µM* | -13.0%
O=C1C(Cl)=C(NCCCO)C(=O)c2ccccc21 | 0.4% | 7.9 | -23.7% | -24.5%
O=C(O)/C=C\C(=O)Nc1ccc(Oc2ccccc2)cc1 | 1.2% | 8.9 | -4.1% | u
CC(=O)N1N=C(c2ccccc2)CC1c1ccc(F)cc1 (configuration not stated) | 1.3% | 8.5 | -1.1% | u
CCOC(=O)N1CCc2c(sc(NCc3cc(OC)ccc3OC)c2C(=O)Nc2cc(OC)ccc2OC)C1 | -1.4% | -9.8 | x | x
Clc1ccc(C2=NNC(=NCc3ccccc3)SC2)cc1 | -0.5% | -16.4 | 7.08µM* | 12.3%[15.4 µM]
COc1ccc(N2CCN(C(=O)c3ccc(C)c(NC(=O)c4nsc5ccccc45)c3)CC2)cc1 | -2.1% | 1.3 | x | x
C=C1c2cccc(O)c2C(O)=C2C(=O)[C@]3(O)C(O)=C(C(N)=O)C(=O)[C@@H](N(C)C)[C@@H]3[C@@H](O)[C@H]12 | -0.9% | -70.1* | 2.1% | x
COc1ccc(OCC(=O)N/N=C/c2ccncc2)cc1 | 0.6% | 2.3 | -1.7% | -3.9%
CC1C(=O)N(Cc2ccccc2F)c2ccccc2N1C(=O)c1c(F)cccc1F (configuration not stated) | -1.0% | -10.5 | u | -19.3%
CC[C@@]1(O)C(=O)OCc2c1cc1n(c2=O)Cc2c-1nc1ccccc1c2/C=N/OC(C)(C)C | x | -18.2 | x | x
CN(c1ccccc1)c1nc(N)c([N+](=O)[O-])c(NC2CCCCC2)n1 | 0.4% | -16.2 | 50.1µM* | -54.2%
CC(=O)Nc1ccc(NC(=O)CSc2ccc3nnc(-c4ccccn4)n3n2)cc1 | 8.91µM* | 1.8 | 30.4% | u
COC(=O)c1c(NC(C)=O)sc2c1CCN(Cc1ccccc1)C2 | 5.1% | -0.4 | -2.3% | u
COCCn1c(=O)[nH]c2cc(C(=O)N3CCN(c4ccccc4OC)CC3)ccc2c1=O | -0.8% | -13.9 | 4.4% | 4.6%
O=C(Nc1cccc([N+](=O)[O-])c1)c1cc2ccccc2cc1O | 1.8% | -69.5* | 14.1µM* | -24.0%
COC(=O)c1c(NC(=O)C(C)(C)C)sc2c1CCN(Cc1ccccc1)C2 | 3.1% | -68.4* | -4.3% | -1.3%
Cc1ccc(-c2cc(C(=O)NCc3cnn(C)c3)c3cc(Br)ccc3n2)cc1 | 22.4µM*! | -2.4 | u | 7.5%[15.4 µM]
C[C@H]1O[C@H](O[C@H]2[C@H](O)[C@@H](O)[C@@H](O[C@H]3[C@H](O)[C@@H](O)[C@H](O)O[C@@H]3CO)O[C@@H]2CO)[C@H](O)[C@@H](O)[C@@H]1N[C@H]1C=C(CO)[C@@H](O)[C@H](O)[C@H]1O | x | -5.0 | x | x
Cc1cccc(C)c1NC(=O)CSCc1cnn(-c2ccccc2)c1-n1cccc1 | -0.3% | -9.8 | x | x
CCOC(=O)c1c(NC(=O)c2ccc(OCC)c(Br)c2)sc2c1CCCC2 | -4.2% | -1.4 | x | x
COC(=O)c1c(C)nsc1NC(=O)Oc1ccccc1 | 2.9% | 15.2 | 8.0% | 4.47µM*
COc1ccnc2c1CCCCC2S(=O)c1nc2ccccc2[nH]1 (configuration not stated) | x | -13.2 | x | x
O=C(C1=C[C@@H](c2ccc(C(F)(F)F)cc2)C[C@@H](OCCCCO)O1)N1CCCCCCC1 | x | x | 11.2µM* | x
SMILES | RXFP1 ag | RXFP1 antag | gsp antag | gsp agonist
S=c1[nH]ccc2ccccc12 | x | 6.5 | 28.0% | 5.01µM*
Nc1c(N(Cc2ccco2)C(=O)COc2ccccc2)c(=O)[nH]c(=O)n1Cc1ccccc1 | 0.2% | 3.4 | 0.4% | -35.8%
Cc1ccc(N2CCN(C(=O)c3cnc(N4CCCCC4)c4ccccc34)CC2)c(C)c1 | 2.4% | -69.9* | x | x
COc1ccccc1NC(=O)CSC1=Nc2ccccc2C2=NC(Cc3ccccc3)C(=O)N12 (configuration not stated) | 2.3% | 3.2 | x | x
CCn1c2ccccc2c2cc(/C=N/NC(=O)c3ccncc3)ccc21 | -0.3% | -7.8 | x | -2.5%[15.4 µM]
COc1ccc(C(=O)/C=C/C(=O)N(CC(=O)NC2CCCCC2)Cc2ccccc2OC)c(O)c1 | -1.3% | -15.3 | x | -1.5%[15.4 µM]
CCOC(=O)Cc1csc(Nc2ccc(Cl)cc2)n1 | 1.9% | 6.5 | -12.8% | -13.0%
S=c1nc2c(n[nH]1)c1ccccc1n2CCc1ccccc1 | 2.7% | -114.6* | 0.7% | -39.8%
COc1cccc(NC(=O)Cn2cc(C(=O)C3CCCCC3)c3ccccc32)c1 | u | -19.5 | x | x
CC(C)c1nc(N2CCN(C(=O)c3ccco3)CC2)c(C#N)c2c1COC(C)(C)C2 | 2.9% | -61.1* | -11.5% | -10.1%
O=C(/C=C/c1ccccc1Cl)c1cccnc1 | 2.0% | -72.0* | 2.4% | 0.2%
CCC1SC(=Nc2cccc(C)c2)NC1=O (configuration not stated) | -0.3% | -5.9 | 2.6% | -29.5%
O=C(Nc1ccccc1C(=O)O)c1ccc(NC(=O)C2CCCCC2)cc1 | 0.6% | u | 31.6µM* | 6.7%[15.4 µM]
O=C1C(SCCO)=C(SCCO)C(=O)c2ccccc21 | -3.0% | x | 35.5µM* | x
COC(=O)c1sc2nc(C)nc(SCC(=O)N3CCC(C(=O)O)CC3)c2c1C | u | 5.1 | -0.1% | 15.8µM*
CC(C)n1ncc2c(C(=O)NCC(=O)Nc3ccccc3Br)cc(C3CC3)nc21 | -2.7% | -88.0* | -16.3% | 27.2%
CCc1ccc(CN2CCc3nc(Nc4ccccc4)ncc3C2)cc1 | 1.9% | -65.2* | x | x
O=C(NC12CC3CC(CC(C3)C1)C2)c1ccc(-c2ccc(Br)cc2)o1 | 0.5% | -11.5 | -8.7% | u
CCOc1ccc(C2/C(=C(\O)c3ccc4c(c3)OCCO4)C(=O)C(=O)N2CCN2CCOCC2)cc1OCC (configuration not stated) | 5.9% | 10.3 | 5.7% | u
COc1ccc(CCC(=O)NCCc2csc(-c3cccc(C)c3)n2)cc1 | 0.9% | -72.6* | x | x
COC(=O)c1ccc(NC(=O)c2cc(S(=O)(=O)N3CCc4ccccc43)cn2C)cc1 | 5.8% | -7.6 | x | x
N#C/C(=C\c1ccncc1)c1nc2ccccc2o1 | 4.0% | 12.4 | -2.4% | 16.3%[15.4 µM]
CCOc1ccccc1CN1CCc2nc(N3CCN(c4ccccc4F)CC3)ncc2C1 | 5.9% | -60.0* | x | x
Cc1cc(Cl)n2nc(C)c(-c3ccc(Cl)cc3)c2n1 | 2.0% | -69.0* | -21.7% | 10.8%[15.4 µM]
CCOc1ccc(C(=O)C(CCC(CN(C)C)C(=O)c2ccc(OCC)cc2)CN(C)C)cc1 (configuration not stated) | 0.6% | u | -14.3% | u
SMILES | RXFP1 ag | RXFP1 antag | gsp antag | gsp agonist
CCc1ccc(CNC(=O)c2c(C)oc3ncn(CC(C)C)c(=O)c23)cc1 | -3.8% | x | x | x
N#Cc1ccccc1NC(=O)CN1CCN(Cc2ccccc2)CC1 | 0.1% | -5.8 | 35.5µM* | -0.5%[15.4 µM]
COc1ccc(NC(=O)CSc2ccc3nnc(-c4ccccn4)n3n2)cc1OC | -0.2% | 3.4 | 1.5% | u
Cc1ccc(C(=O)Nc2cccc(OCc3cc(=O)n4c5c(sc4n3)CCCC5)c2)cc1 | -1.1% | x | x | x
CCc1ccc(N(CC)C(=O)c2ccc3c(Cl)c4c(nc3c2)CCC4)cc1 | 2.5% | -76.2* | -28.5% | -33.1%
O=C(O)CCN1C(=O)/C(=C/c2cn(-c3ccccc3)nc2-c2cccs2)SC1=S | 1.6% | 6.0 | 35.5µM* | 2.5%
